# Target: T1, Methionyl-tRNA synthetase, putative (Leishmania donovani (strain BPK282A1)) (UniProt E9BF75)
# T1 sequence (whole entry): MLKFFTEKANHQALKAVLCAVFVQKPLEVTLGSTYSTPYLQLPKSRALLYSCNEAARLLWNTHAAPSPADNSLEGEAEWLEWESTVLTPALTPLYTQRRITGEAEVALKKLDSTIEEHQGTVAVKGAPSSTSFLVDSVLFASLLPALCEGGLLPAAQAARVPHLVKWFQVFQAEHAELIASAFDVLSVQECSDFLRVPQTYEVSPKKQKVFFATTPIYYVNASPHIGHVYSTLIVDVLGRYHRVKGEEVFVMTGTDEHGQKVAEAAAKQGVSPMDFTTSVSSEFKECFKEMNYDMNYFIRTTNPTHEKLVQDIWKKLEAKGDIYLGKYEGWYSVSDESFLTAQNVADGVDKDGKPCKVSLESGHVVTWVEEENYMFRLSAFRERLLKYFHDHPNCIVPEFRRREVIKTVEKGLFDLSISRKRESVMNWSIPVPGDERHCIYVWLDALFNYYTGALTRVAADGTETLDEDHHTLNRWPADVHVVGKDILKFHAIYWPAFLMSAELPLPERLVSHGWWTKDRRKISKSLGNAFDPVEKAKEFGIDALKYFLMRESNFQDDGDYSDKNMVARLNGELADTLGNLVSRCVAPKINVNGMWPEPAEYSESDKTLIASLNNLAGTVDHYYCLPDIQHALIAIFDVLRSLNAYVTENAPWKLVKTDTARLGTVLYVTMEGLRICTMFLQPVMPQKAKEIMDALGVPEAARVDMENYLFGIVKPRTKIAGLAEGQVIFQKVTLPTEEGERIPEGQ
# Test: Leishmania donovani Methionine tRNA synthetase (LdMetRS):v7. Dose response assay
# Type: functional
# Set-up: conc 80 nM, time 150 minutes
smiles,measurement,setting,value
Cn1cccc1C1CCCCCN1C(=O)c1ccc(NC2CC2)nc1 (stereo not drawn),PXC50,"BOTTOM 0.111908338, HILLSLOPE 1.39754326, MAX_EFFECT 51.12651646, TOP 100.0",4.03
same,PXC50,"BOTTOM 4.752718183, HILLSLOPE 1.435645002, MAX_EFFECT 69.44444444, TOP 100.0",4.25
same,PXC50,"BOTTOM 4.940186034, HILLSLOPE 1.180279811, MAX_EFFECT 63.75838926, TOP 100.0",4.18
same,PXC50,MAX_EFFECT 37.16108453,< 4
same,PXC50,MAX_EFFECT 39.73128599,< 4
CN(C)CCNc1nc(Nc2ccc(F)c(F)c2)nc2c1cnn2C,PXC50,"BOTTOM 0.475518208, HILLSLOPE 0.90804468, MAX_EFFECT 68.49315068, TOP 100.0593914",4.37
same,PXC50,"BOTTOM 1.11826122, HILLSLOPE 1.149142478, MAX_EFFECT 65.47169811, TOP 85.8972695",4.44
same,PXC50,"BOTTOM 3.189178936, HILLSLOPE 1.201155954, MAX_EFFECT 69.44971537, TOP 84.11641449",4.53
Cn1ncc2c(NCCn3cnnn3)nc(Nc3ccc(F)c(F)c3)nc21,PXC50,"BOTTOM 0.694813003, HILLSLOPE 0.766193094, MAX_EFFECT 55.16528926, TOP 100.0",4.46
same,PXC50,MAX_EFFECT 43.90715667,< 4
same,PXC50,MAX_EFFECT 44.05286344,< 4
Cc1cc(C)n(C2CN(CC(=O)N(C)Cc3cnn(C)c3)C2)n1,PXC50,"BOTTOM 1.685263138, HILLSLOPE 1.431243041, MAX_EFFECT 59.07590759, TOP 100.0",4.06
same,PXC50,MAX_EFFECT 33.33333333,< 4
same,PXC50,MAX_EFFECT 44.80286738,< 4
OCCNc1nc(Nc2ccc(F)c(F)c2)nc2ccsc12,PXC50,"BOTTOM 1.719198718, HILLSLOPE 0.904710071, MAX_EFFECT 90.94412331, TOP 99.0565164",5.18
same,PXC50,"BOTTOM 2.94588064, HILLSLOPE 1.041078654, MAX_EFFECT 85.02202643, TOP 89.21565971",5.26
same,PXC50,"BOTTOM 5.256543605, HILLSLOPE 0.944714137, MAX_EFFECT 88.2231405, TOP 97.0813666",5.17
CC(C)C[C@H](N)COc1cccc(F)c1Oc1ccc(Cl)cc1,PXC50,"BOTTOM 2.189725924, HILLSLOPE 1.340429131, MAX_EFFECT 78.50287908, TOP 100.0",4.39
same,PXC50,"BOTTOM 6.665693755, HILLSLOPE 1.000390525, MAX_EFFECT 63.08724832, TOP 89.83359252",4.34
same,PXC50,"BOTTOM 8.555350196, HILLSLOPE 1.300138335, MAX_EFFECT 82.32235702, TOP 100.0",4.4
same,PXC50,"BOTTOM 9.084234051, HILLSLOPE 1.282962904, MAX_EFFECT 79.16666667, TOP 100.0",4.36
same,PXC50,"BOTTOM -2.40342641, HILLSLOPE 1.582156808, MAX_EFFECT 66.8261563, TOP 100.0",4.18
Cc1nc(Cc2ccc(F)cc2)cc(C2COCCN2)n1 (stereo not drawn),PXC50,"BOTTOM 2.29407011, HILLSLOPE 1.165905826, MAX_EFFECT 59.72222222, TOP 100.0",4.12
same,PXC50,"BOTTOM 7.218737982, HILLSLOPE 1.406075807, MAX_EFFECT 57.71812081, TOP 100.0",4.05
same,PXC50,MAX_EFFECT 41.7677643,< 4
Cc1cc(NCCO)nc(Nc2ccc(F)c(F)c2)n1,PXC50,"BOTTOM 2.753913498, HILLSLOPE 0.759187316, MAX_EFFECT 87.41092637, TOP 100.0",4.84
same,PXC50,"BOTTOM 8.051339334, HILLSLOPE 0.840494555, MAX_EFFECT 84.97854077, TOP 109.6160526",4.62
same,PXC50,"BOTTOM -3.669323527, HILLSLOPE 0.810726137, MAX_EFFECT 81.68224299, TOP 99.92002792",4.84
Cn1ncc2c(NCC(C)(C)O)nc(Nc3ccc(F)c(F)c3)nc21,PXC50,"BOTTOM 2.756167144, HILLSLOPE 0.998486082, MAX_EFFECT 82.64150943, TOP 95.06215472",4.8
same,PXC50,"BOTTOM -1.483509386, HILLSLOPE 0.96789371, MAX_EFFECT 77.86259542, TOP 87.31089032",4.95
same,PXC50,"BOTTOM -2.002010489, HILLSLOPE 0.709003451, MAX_EFFECT 80.70175439, TOP 108.677252",4.69
Cn1ncc2c(NCCCO)nc(Nc3ccc(F)c(F)c3)nc21,PXC50,"BOTTOM 3.669470718, HILLSLOPE 1.210805745, MAX_EFFECT 80.79625293, TOP 84.65096449",5.1
same,PXC50,"BOTTOM -1.663315364, HILLSLOPE 0.981462858, MAX_EFFECT 92.22222222, TOP 100.0",4.94
same,PXC50,"BOTTOM -4.044672009, HILLSLOPE 0.90681659, MAX_EFFECT 92.93598234, TOP 107.9137749",4.87
COc1ccc(C)cc1CN1CCC(c2cc3ncccc3cn2)CC1,PXC50,"BOTTOM 4.302486836, HILLSLOPE 1.43779927, MAX_EFFECT 88.21490468, TOP 100.0",4.58
same,PXC50,"BOTTOM 8.282667515, HILLSLOPE 1.048150925, MAX_EFFECT 85.90604027, TOP 109.7015184",4.5
same,PXC50,"BOTTOM -10.94583239, HILLSLOPE 1.338598097, MAX_EFFECT 90.27777778, TOP 104.5409309",4.59
Cc1cnn(CC2CCCN2Cc2nc(C)c3ccccc3n2)c1 (stereo not drawn),PXC50,"BOTTOM 4.743177934, HILLSLOPE 1.089829687, MAX_EFFECT 75.04332756, TOP 100.0",4.32
same,PXC50,"BOTTOM 12.95021696, HILLSLOPE 2.00591159, MAX_EFFECT 86.80555556, TOP 100.0",4.37
same,PXC50,"BOTTOM -2.883731045, HILLSLOPE 1.436435191, MAX_EFFECT 78.52348993, TOP 84.80947153",4.63
Cn1ncc2c(NCCc3nnn[nH]3)nc(Nc3ccc(F)c(F)c3)nc21,PXC50,"BOTTOM 6.583334695, HILLSLOPE 0.991501174, MAX_EFFECT 88.67924528, TOP 94.6320251",5.11
same,PXC50,"BOTTOM -5.664940327, HILLSLOPE 0.831663104, MAX_EFFECT 86.00508906, TOP 96.34066377",5.16
same,PXC50,"BOTTOM -7.167085921, HILLSLOPE 0.718342131, MAX_EFFECT 85.0877193, TOP 100.1570552",5.14
Cn1ncc2c(N3CCOCC3)nc(Nc3ccc(F)c(F)c3)nc21,PXC50,"BOTTOM 9.319609168, HILLSLOPE 1.297043796, MAX_EFFECT 53.57833656, TOP 67.28849304",5.29
same,PXC50,MAX_EFFECT 10.12396694,< 4
same,PXC50,MAX_EFFECT 42.73127753,< 4
O=C(CCc1n[nH]c2c1CCCC2)N1C[C@@H]2CC[C@H](C1)N(CC1CC1)C2,PXC50,"BOTTOM 12.11622841, HILLSLOPE 1.527540497, MAX_EFFECT 61.47110333, TOP 100.0",4.08
same,PXC50,"BOTTOM -0.508945456, HILLSLOPE 1.017254843, MAX_EFFECT 57.14285714, TOP 100.0",4.12
same,PXC50,"BOTTOM -1.441363941, HILLSLOPE 1.01121357, MAX_EFFECT 60.86956522, TOP 100.0",4.2
CCN(CC)c1ccc2ccc(C(=O)N3CCCCO3)cn12,PXC50,"BOTTOM -0.620934572, HILLSLOPE 1.091774088, MAX_EFFECT 59.15492958, TOP 100.0",4.06
same,PXC50,"BOTTOM -3.857934484, HILLSLOPE 1.704145188, MAX_EFFECT 56.25, TOP 100.0",4.39
same,PXC50,MAX_EFFECT 43.85964912,< 4
same,PXC50,MAX_EFFECT 47.96296296,< 4

# From ChEMBL document CHEMBL3988442, “University of Dundee, Small-Polar-MMV Screening Library” (2021)
